Laboratory results reported in PubChem BioAssay AID1259415 (National Center for Advancing Translational Sciences (NCATS), 2018).
In all, about 410,000 compounds went through this assay and about 18,000 (4.4%) were called active. Inconclusive results (about 7%) are left out. The list comes from a sample in which actives are over-represented; it also holds similar structures and randomly drawn compounds. Unmarked numbers belong to inactive results. Cut-off read from the data, not from the text of the source: active = activity change below about -60%; inconclusive = no clear call, values can overlap the other calls; inactive = above about -39%.

Assay: qHTS Assay for inhibitors of the human cytomegalovirus (HCMV)
Details: HFF cells, HCMV-luciferase reporter, 72 h; at 57.5 µM; hits give low values
Source text: NCGC Assay Overview: Infection with human cytomegalovirus (HCMV) continues to pose significant threats for pregnant women and immunocompromised hosts. HCMV causes serious morbidity and mortality in transplant recipients, and congenital HCMV is the leading infectious cause of mental retardation and deafness in children. In the 1990s, the annual costs associated with the disease burden of congenital CMV were estimated at around $2 billion. A HCMV vaccine is not available yet and HCMV therapies result in intolerable side effects and emergence of drug resistant viruses. […] Towards this goal we have developed and characterized a luciferase HCMV reporter that was initially used in 96 well plates and then optimized to 1536-well plates for utilization in screening of the MLSMR collection, the NGCG diversity collection and the NCGC Pharmaceutical Collection of approved and investigational drugs.
NCGC Assay Protocol Summary:
This is a cell-based assay for HCMV inhibition in HFFs cells. The screening used 2 compound doses and the HCMV-luciferase at MOI of 1 PFU/cell. Cells were treated and infected with HCMV. At 72 h post infection cell lysates were collected and luciferase activity was determined using the Glomax-Multi + Detection System (Promega, Madison, WI). Data were normalized to the controls for basal activity (buffer only) and known HCMV inhibitors Salinmoycin.
1536-well assay protocol for the assay:
(1) Add 3 ul CMV/HFF cell culture. 1000 cells/well in DMEM nirmal media.
(2) Incubate 16 hr at 37C.
(3) Add 23 nl control compound, 10uM of Salinomycin.
(4) Add 23 nl compounds in DMSO solution.
(5) Add 3 ul CMV suspension. Final 1 puf/ul, Virus stock 2000pfu/ul
(6) Incubate 72 hrs at 37C.
(7) Add 4 ul OneGlo Luc Reagent.
(8) Incubate 5 min at room temperature.
% is set by controls: 0 for no effect and ±100 for the full control effect.

| SMILES | activity change, negative = inhibition |
| --- | --- |
| CCOC(=O)c1c(NC(=O)C2CCN(S(=O)(=O)c3ccc(Cl)cc3)CC2)sc2c1CCCC2 | -10.4% |
| CC(C)N(C(=O)Cn1c(SCC(=O)N2CCN(c3ccccc3)CC2)nc2ccccc21)C(C)C | -20.6% |
| COc1cc(C(=O)NCCc2csc3nc(-c4ccccc4C)nn23)cc(OC)c1OC | 7.41% |
| Cc1nn(C(=O)c2c(F)cccc2F)c(C)c1S(=O)(=O)N1CCOCC1 | 9.99% |
| COc1ccc(CC(=O)Nc2nnc3n2CCS3)cc1OC | 1.77% |
| CCOc1ccc(NC(=O)c2cnn(-c3ccccc3)c2-n2cccc2)cc1 | -19.9% |
| Cc1cc(C)nc(NC(=O)Nc2ccccc2C(F)(F)F)n1 | -62.1% (active) |
| CCOC(=O)c1c(C)oc2ccc(N(C(=O)c3ccncc3)S(=O)(=O)c3ccc(CC)cc3)cc12 | -6.14% |
| O=C(Nc1c(-c2ccc(F)cc2)nc2ccccn12)c1cccc(F)c1 | -69.4% (active) |
| CCCNC(=O)C1(C)CCN(Cc2ccc(Cl)c(Cl)c2)C1 (stereo not drawn) | -29% |
| COc1ccc(CCNc2nc3c(-c4cccc(F)c4)nnn3c3ccccc23)cc1OC | 30.2% |
| CCOC(=O)c1ccc(CN(Cc2ccccc2)S(=O)(=O)c2ccc(Cl)cc2)cc1 | -6.46% |
| CCOc1ccc(-c2cc3nc(C4CCN(C(=O)OC(C)(C)C)CC4)c(C(=O)Nc4ccc(C(=O)OC)cc4)cn3n2)cc1 | 24.4% |
| COCCNc1nc(-n2nc(C)cc2C)nc2sc3c(c12)CCCC3 | -6.15% |
| CC(=O)Nc1ccc(S(=O)(=O)Nc2cc(C)cn(Cc3ccc(C)cc3)c2=O)cc1 | -7.02% |
| CC1COc2ccccc2N1S(=O)(=O)c1ccccc1 (stereo not drawn) | -16.1% |
| COC1C(O)C(C)OC(OC2CCC3(C=O)C(CCC4C3CCC3(C)C(C5=CC(=O)OC5)CCC43O)C2)C1O (stereo not drawn) | -106% (active) |
| CCC(C(=O)Nc1cc(OC)ccc1OC)n1c(=O)c(C(F)(F)F)nc2ccccc21 (stereo not drawn) | -4.66% |
| O=C(c1ccc2c(c1)OCO2)N1CCNc2ccccc2C1 | -3.54% |
| CCOC(=O)[C@H]1[C@H]2COc3ccc(Br)cc3[C@@H]2N2C(=O)CN(C)C(=O)[C@@]12C | 4.78% |
| CCC(Sc1nnc(-c2ccc(OC)cc2)c(-c2ccc(OC)cc2)n1)C(=O)NC1CCCCC1 (stereo not drawn) | 5.23% |
| CCOC(=O)c1oc2c(CN3CCN(C)CC3)c(O)ccc2c(=O)c1-c1ccc(Br)cc1 | -37.4% |

| SMILES | activity change, negative = inhibition |
| --- | --- |
| CCCCn1c(CNC(=O)C23CC4CC(CC(C4)C2)C3)nnc1SCC(=O)Nc1ccc(C)cc1 | 13.3% |
| CCOc1ccc(NC(=O)CSc2c3c(nc4ccccc24)CCCC3)cc1 | -11.9% |
| O=C(Nc1cc2c3c(c1)C1CCCC1CN3CC1CCCC21)c1ccc([N+](=O)[O-])cc1 (stereo not drawn) | -31.6% |
| Cc1c(Cl)cccc1NC(=O)C1CCCN(C(=O)c2cnn(-c3ccccc3)c2-n2cccc2)C1 (stereo not drawn) | -29.6% |
| Cc1nn(C(C)C(=O)NCCC2=CCCCC2)c(=O)c2nn(-c3ccccc3)c(C)c12 (stereo not drawn) | -28.7% |
| Cc1cccc(CNC(=O)c2cnc3sc(N4CCCCC4)nn3c2=O)c1 | 27.1% |
| O=C(N/N=C/c1sc(N2CCCCC2)nc1-c1cccs1)c1cccnc1 | -80.6% (active) |
| COc1cc(C(=O)NCCS(=O)(=O)N2CCN(c3ccccc3)CC2)cc(OC)c1OC | 38.7% |
| c1ccc2c(c1)C(=NC1CCCCC1)NC2=NC1CCCCC1 | -38.8% |
| CC(C)Oc1ccc(CNC(=O)C2CCN(c3nc4ccccc4n(C)c3=O)CC2)cc1 | 3.39% |
| Cc1ccc(-n2ncc3c(N4CCC(C(N)=O)CC4)ncnc32)cc1 | 80.5% |
| O=C(CNCc1ccc(Cl)cc1)Nc1cccc(C(=O)O)c1 | -4.42% |
| CC(NC(=O)CN(C)S(=O)(=O)c1ccc(F)cc1)C1CC2CCC1C2 (stereo not drawn) | 5.39% |
| CCOc1ccc(-c2nonc2NC(=O)c2oc3ccc(CC)cc3c2C)cc1 | 29.2% |
| COc1ccc(CNC(=O)/C(C#N)=C/c2cccc(OC)c2OC)cc1 | -83.6% (active) |
| CC(=O)Nc1cccc(NC(=O)c2ccc3c(c2)CCN3S(C)(=O)=O)c1 | 40.6% |
| O=C(Nc1c(Cl)c(C2CC2)nn1-c1ccccc1)C(Cl)(Cl)Cl | 12.3% |
| Cc1ncoc1C(=O)N1CCCC(C(=O)c2ccc3c4c(cccc24)CC3)C1 (stereo not drawn) | -68.2% (active) |
| Cc1nc2nc(SCC(=O)N(Cc3ccccc3)C(C)C)nn2c(C)c1Cc1ccccc1Cl | -0.509% |
| O=C(/C=C/Sc1ncn[nH]1)c1ccc(Cl)cc1 | -76.4% (active) |
| Cc1onc(-c2c(Cl)cccc2Cl)c1C(=O)c1c[nH]c(C(=O)NC2CC2)c1 | 16.8% |
| CC1=C(C(=O)Nc2ccccc2)C(c2ccc(C)cc2)n2nc(SCc3ccccc3C)nc2N1 (stereo not drawn) | 1.28% |

| SMILES | activity change, negative = inhibition |
| --- | --- |
| COc1ccc(S(=O)(=O)n2nc(C)c(S(=O)(=O)N3CCCCCC3)c2C)cc1 | -17.6% |
| CSc1cccc(NC(=O)CN2C(=O)CCc3cc(S(=O)(=O)N4CCCCC4)ccc32)c1 | 23.2% |
| Cc1ccc(NC(=O)c2cc3cc(C)ccc3n2C)cc1 | 22.1% |
| Cc1cc2c(cc3c(SCc4nc(-c5ccccc5)oc4C)nnc(C)n32)o1 | -3.85% |
| COc1ccc(CCNC(=O)CCCCn2c(=O)c3ccccc3n(Cc3ccccc3C)c2=O)cc1OC | -31.9% |
| CCOc1ccc(NC(=O)CCC(=O)N2CC(C)Oc3ccc(C)cc32)cc1 (stereo not drawn) | -10.3% |
| COc1ccc(C2=CC(c3ccccc3Cl)n3nc(-c4ccc(Cl)cc4)nc3N2)cc1 (stereo not drawn) | -32.6% |
| COc1cc(OC)cc(C(=O)Nc2nnc(SCC(=O)NCC3CCCO3)s2)c1 (stereo not drawn) | -2.96% |
| Cc1cc(C)n2nc(C(=O)Oc3ccc4c(c3)OCO4)nc2n1 | 12.7% |
| CCOc1ccccc1C(=O)Nc1ccc2c(c1)N(C)C(=O)c1ccccc1S2 | 5.48% |
| CCc1ccc(-n2nnc(-c3nc(-c4ccccc4)no3)c2C)cc1 | 168% |
| Cc1cc(=O)n2[nH]c(-c3sccc3-n3c(C)ccc3C)cc2n1 | -64.1% (active) |
| CCOC(=O)c1cc(-c2ccccc2)n(-c2cccc(C(=O)Nc3cc(OC)cc(OC)c3)c2)c1C | 0% |
| COC(=O)C[C@@H]1C=C[C@@H](NC(=O)c2cccnc2)[C@@H](CO)O1 | -9.71% |
| COc1ccc(C(CCNCc2ccccc2F)c2ccc(F)cc2)cc1 (stereo not drawn) | -62.4% (active) |
| CCCCCCOc1ccc(OC(=O)c2cccnc2)cc1 | -79.3% (active) |
| CCCCNC(=O)c1nc2cc(C)c(C)cc2nc1-c1ccc(OC)cc1 | 9.19% |
| CC1=C(C(=O)N2CCN(c3cccc(C(F)(F)F)c3)CC2)C2(CCCCC2)OC1=O | 30.4% |
| CC(C)c1ccc2oc(-c3cc(NC(=O)c4cccs4)ccc3Cl)nc2c1 | -18.9% |
| Cc1ccc(-n2nc(C)c(C(=O)O)c2-n2cccc2)cc1 | 3.17% |
| O=c1onc(-c2cccs2)n1Cc1ccccc1 | -71.3% (active) |
| CC1(C)CN(CCc2ccccc2)C(=O)[C@H]1CC(=O)Nc1ccc(Br)cc1 | 8.25% |

| SMILES | activity change, negative = inhibition |
| --- | --- |
| O=C(Nc1ccccc1Cl)N1CCC(CN2CCCCC2)CC1 | -10.2% |
| Cc1cccc(NC(=O)N2CCN(C)c3ncccc32)c1C | 12% |
| CC(C)(C)c1ccc(C(CC(=O)O)NS(=O)(=O)Cc2ccccc2)cc1 (stereo not drawn) | 30.5% |
| COc1ccc(-c2nc3c4ccccc4n(CC(=O)Nc4ccc(C(C)=O)cc4)c(=O)n3n2)cc1 | 29.2% |
| Cc1[nH]c(C)c(S(=O)(=O)N2CCN(c3cccc(C(F)(F)F)c3)CC2)c1C(=O)N1CCCC1 | -9.51% |
| CC1C(=O)N(Cc2ccccc2)c2ccccc2N1C(=O)c1ccccc1 (stereo not drawn) | -73.6% (active) |
| CCN(CC)C(=O)C1=C(C)N(Cc2ccc(C(C)(C)C)cc2)C(=O)C(CC(=O)NCc2cccc3ccccc23)C1 (stereo not drawn) | 16.5% |
| Cc1ccc(C)c(-n2c(SCC(=O)O)nc3sc4c(c3c2=O)CCCC4)c1 | -26% |
| Nc1[nH]c(=S)nc2nc(-c3ccccc3)c(-c3ccccc3)nc12 | -3.08% |
| Cc1ccc(/C=C(\C#N)C(=O)Nc2cc(C)ccc2C)cc1 | -15.9% |
| OC(c1ccccc1)c1nc(-c2cnc3ccccc3c2)cs1 (stereo not drawn) | 184% |
| NC(=S)NN=Cc1ccc(OC(=O)COc2cc(Cl)c(Cl)cc2Cl)cn1 | -75.3% (active) |
| CCSc1ccccc1C(=O)NCc1ccc(OC)cc1 | -19.4% |
| Cc1ccc2nc(-c3ccccc3)c(CC3CCCCC3)n2c1 | 43.3% |
| CC1(C)CC(=O)c2cc(OCC(=O)NCC3CCCO3)ccc2O1 (stereo not drawn) | 55.1% |
| O=S(=O)(NCC1CN(S(=O)(=O)c2ccc3c(c2)OCCO3)C1)c1c(F)cccc1F | -3.7% |
| CCN(Cc1nc2ccccc2c(=O)[nH]1)Cc1cc(=O)oc2cc(C)c(C)cc12 | 17.8% |
| COc1ccc(NS(=O)(=O)c2ccc(NC(=O)c3ccc(N(C)S(C)(=O)=O)cc3)cc2)cc1 | -94.5% (active) |
| N#C/C(=C(\O)CCl)c1nnc2n1CCCCC2 | -20.4% |
| Cc1ccc(NC(=O)CCNC(=O)c2ccc([N+](=O)[O-])cc2)cc1S(=O)(=O)N1CCOCC1 | -102% (active) |
| O=C(NCc1ccccc1)c1ccc(S(=O)(=O)Nc2cccc(C(F)(F)F)c2)cc1 | -62% (active) |
| Cc1ccc(SCC(=O)Nc2ccc3oc(-c4ccccc4C)nc3c2)cc1 | 73.5% |
